Results: PubChem BioAssay (Tox21)
Results filed as inconclusive are left out. Entries that show only a call come without a potency. Calls of active or inactive are those of the source. Calls come from the whole dose curve; as a rule, active = well fitted cell-killing curve with a large enough effect in the repeat runs; inconclusive = weak or mixed curves, or effect the other way; inactive = flat fitted curve, though single readings scatter.

Assay: qHTS RealTime-Glo MT Cell Viability Assay in HEK293 cells - 0 hour (AID 1224880); note: top concentration of the series differs between compounds; nearly all actives have a fitted effect of over 45% in size
Conditions: RealTime-Glo luminescence; series mostly up to 76.8 µM
Source text: U.S. Tox21 Program National Center for Advancing Translational Sciences [NCATS] NIH Chemical Genomics Center [NCGC] U.S. Environmental Protection Agency [EPA] National Institutes of Environmental Health Sciences [NIEHS] National Toxicology Program [NTP] U.S. Food and Drug Administration [FDA] Tox21 Assay Overview: Measure of cell viability is critical in the cell-base assay. Analysis of cell viability is necessary for the characterization of cell responses to cytotoxic drugs and environmental stress. A RealTime-Glo MT Cell Viability Assay to monitor cell viability in real time of continues cell culture during 40 hours of compound treatment was used to screen Tox21 10K library compounds in Hek293 cells. The RealTime-Glo MT Cell Viability Assay is a nonlytic, homogeneous, bioluminescent method to measure cell viability in real time using a simple, plate-based method. The assay involves adding NanoLuc luciferase and a cell-permeant prosubstrate to cells in culture. Viable cells reduce the proprietary prosubstrate to generate a substrate for NanoLuc luciferase. This substrate diffuses from cells into the surrounding culture medium, where it is rapidly used by the NanoLuc Enzyme to produce a luminescent signal. The signal correlates with the number of viable cells, making the assay well suited for cytotoxicity studies.
Tox21 Assay Protocol Summary: The mixture of Hek293 cell suspension and reagents were dispensed at 600cells/6 ul/well in 1536-well tissue culture treated black solid bottom plates using a Multidrop dispenser. After the assay plates were incubated at a 37 C/5% CO2 incubator for 5 hours, 23 nL of compounds dissolved in DMSO, positive and negative controls was transferred to the assay plate by a pintool work station. The plates were incubated at 37 C for 40 hours. The luminescence intensity were measured at 0h, 8h, 16h, 24h, 32h and 40h time points using ViewLux plate reader during compound treatment.

| SMILES | Potency | activity change, negative = cytotoxicity |
| --- | --- | --- |
| CC(=O)CC/C=C(\C)CC/C=C(\C)CC/C=C(\C)CCC=C(C)C | inactive | – |
| CC(C)=CCC/C(C)=C/C=N/O | inactive | – |
| CC(=O)Nc1cccc(N)c1 | inactive | – |
| CC/C=C/CCO | inactive | – |
| CC(=O)Nc1ccccc1O | inactive | – |
| CCCCCCCCCCCCSC#N | inactive | – |
| O=C(O)c1ccc2c(c1)nc(C(=O)NC1CCN(C3CC3)CC1)n2Cc1cc(-c2ccc(Cl)s2)on1 | – | -5.93% [at 15.8 µM] (inactive) |
| CC(C)(C)N | inactive | – |
| Nc1ccccc1Nc1ccccc1 | inactive | – |
| O=C(Nc1ccc2c(c1)Cc1ccccc1-2)C(F)(F)F | inactive | – |
| O=C1c2ccccc2C(=O)C1c1ccc2ccccc2n1 | inactive | – |
| COC(=O)C(C)(C)C | inactive | – |
| Clc1nc2ccccc2nc1Cl | inactive | – |
| CC(O)CN (stereo not given) | inactive | – |
| CCC[Si](OC)(OC)OC | inactive | – |
| CCCC1CCCC(=O)O1 (stereo not given) | inactive | – |
| O=C(O)c1cc(C(=O)O)cc([N+](=O)[O-])c1 | inactive | – |
| FC(F)(Cl)C(F)(Cl)Cl | inactive | – |
| Cc1ccc(NC=O)c(C)c1 | inactive | – |
| CCc1ccc2c(c1)C(=O)c1ccccc1C2=O | inactive | – |

| SMILES | Potency | activity change, negative = cytotoxicity |
| --- | --- | --- |
| Oc1ccc(Oc2ccccc2)cc1 | inactive | – |
| CCC1=C(C)CN(C(=O)NCCc2ccc(S(=O)(=O)NC(=O)NC3CCC(C)CC3)cc2)C1=O (stereo not given) | inactive | – |
| COC(=O)c1cc(Cl)ccc1[N+](=O)[O-] | inactive | – |
| Nc1nc(Cl)nc2c1ncn2[C@H]1C[C@H](O)[C@@H](CO)O1 | inactive | – |
| CCCCCCCCNC | inactive | – |
| CCC(CC)C(=O)O | inactive | – |
| CC1(C)[C@@H]2CC[C@]3(C2)[C@@H]1C(=O)CCC3(C)C | inactive | – |
| c1ccc(CCNc2nc(-c3ccccc3)cs2)cc1 | inactive | – |
| CC(C)Oc1ccccc1O | inactive | – |
| COC(=O)/C=C/C(C)=C\C=C\C(C)=C\C=C\C=C(C)\C=C\C=C(C)\C=C\C(=O)O | inactive | – |
| [O-][n+]1ccc(Cl)cc1 | inactive | – |
| Cc1c(Nc2ncccc2C(=O)O)cccc1C(F)(F)F | inactive | – |
| CCCCCCOC(=O)c1ccccc1 | inactive | – |
| CCOc1ccccc1O | inactive | – |
| Cc1c(-c2cccnc2)c2ccccc2n1CCCCC(=O)O | inactive | – |
| O=C(C1CCCCC1)N1CC(=O)N2CCCc3ccccc3C2C1 (stereo not given) | inactive | – |
| Oc1ccc(CCNCCCCCCNCCc2ccccc2)cc1O | inactive | – |
| CCCCCCCCS | inactive | – |
| C=CC(C)(O)CC/C=C(/C)CCC=C(C)C (stereo not given) | inactive | – |
| O=C(N[C@@H](Cc1ccccc1)[C@@H](O)C(=O)N1C[C@@H](O)[C@@H](O)C1)c1cc2cc(Cl)ccc2[nH]1 | inactive | – |
